CSC inhib – blocks cancer stem cells; inhibition, % at 7.5 µM; AID 2717; cancer stem cell-like cells viability, luminescence; 300,000 compounds, 1.1% hits; in the data active means inhibition above about 75%; inconclusive means no clear call, values can overlap the other calls; tested in HMLE shEcad cells
Mdm2-MdmX inh – human Mdm2/MdmX binding inhibition | O15151+Q00987 | SaOS-2 split-luciferase Mdm2/MdmX complementation, luminescence | inhibition, % at 8 µM | 330,000 compounds, 3% hits | AID 485346;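 active means inhibition of at least 50% at 8 µM in the primary screen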
Target sequence (O15151 whole entry, looked up): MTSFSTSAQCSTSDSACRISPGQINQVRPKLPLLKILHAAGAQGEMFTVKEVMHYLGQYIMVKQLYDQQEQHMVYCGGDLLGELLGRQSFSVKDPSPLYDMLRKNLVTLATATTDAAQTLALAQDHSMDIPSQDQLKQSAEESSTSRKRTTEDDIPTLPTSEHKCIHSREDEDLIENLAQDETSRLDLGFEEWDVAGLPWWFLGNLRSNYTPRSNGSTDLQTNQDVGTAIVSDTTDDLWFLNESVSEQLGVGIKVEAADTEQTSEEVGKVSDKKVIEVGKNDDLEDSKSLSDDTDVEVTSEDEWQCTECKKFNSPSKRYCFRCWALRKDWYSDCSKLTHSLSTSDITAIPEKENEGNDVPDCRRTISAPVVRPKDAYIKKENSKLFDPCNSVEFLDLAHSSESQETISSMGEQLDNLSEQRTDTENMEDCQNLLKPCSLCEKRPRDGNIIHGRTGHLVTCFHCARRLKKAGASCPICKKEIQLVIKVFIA
Target sequence (Q00987 whole entry, looked up): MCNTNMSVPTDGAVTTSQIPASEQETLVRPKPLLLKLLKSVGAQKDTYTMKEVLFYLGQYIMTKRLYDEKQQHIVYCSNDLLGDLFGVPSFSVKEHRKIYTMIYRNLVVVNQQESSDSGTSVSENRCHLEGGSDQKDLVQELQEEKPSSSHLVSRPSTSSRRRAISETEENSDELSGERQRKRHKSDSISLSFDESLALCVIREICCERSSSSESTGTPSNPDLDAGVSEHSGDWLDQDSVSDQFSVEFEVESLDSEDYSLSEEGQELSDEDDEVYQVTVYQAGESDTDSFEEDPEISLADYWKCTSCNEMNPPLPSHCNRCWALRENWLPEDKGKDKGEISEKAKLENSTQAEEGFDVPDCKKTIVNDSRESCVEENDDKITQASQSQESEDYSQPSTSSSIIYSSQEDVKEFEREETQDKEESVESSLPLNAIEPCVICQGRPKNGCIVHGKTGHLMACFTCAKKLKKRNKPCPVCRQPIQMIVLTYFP
MPTP block – permeability transition pore inhibition | inhibition, % at 10 µM | isolated mouse mitochondria, Ca2+ swelling absorbance, 30 min | 360,000 compounds, 1.4% hits;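 active means inhibition of 50% or more, scaled per plate between neutral and stimulator controls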
Beta cell apopt – blocks beta cell apoptosis. INS-1E cytokine-induced death, ATP luminescence, 48 h; percent of positive-control rescue, neutral wells zero. 300,000 compounds, 0.8% hits. AID 435005. protection from apoptosis, % (concentration not given with the values);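 active means Every replicate reaches about 75%, or at least half do and their mean reaches it too, limit read from the data; inconclusive means At least half of replicates reach the limit but their mean does not; inactive means Under half of replicates reach the limit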;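 further: higher means more ATP so stronger rescue from cytokine killing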
Calb FLC – affects C. albicans growth with fluconazole. growth inhibition, % (no concentration beside the values). C. albicans CaCi-2 (fluconazole-resistant clinical isolate) + fluconazole, Alamar Blue growth, 48 h. 300,000 compounds, 0.57% hits. AID 1979;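 active means growth inhibition above about 58% in most replicates, limit read from the data, passing the limit was not always enough; inconclusive means exactly half the replicates above a set limit; inactive means most replicates below a set limit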;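 further: all wells also contain fluconazole at 8 µg/ml as a sub-toxic cotreatment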
Mdm2-MdmX conf – confirmation of human Mdm2/MdmX interaction inhibitors. shares compounds with Mdm2-MdmX inh. 10,000 compounds, 55% hits. Mdm2-MdmX binding, luminescent assay. inhibition, % at 8 µM. AID 489028; in the data active means inhibition above about 40%
Full FLuc ctr – inhibits full-length luciferase, flagging false Mdm2/MdmX hits; 6,200 compounds, 77% hits; SaOS-2 full-length luciferase counterscreen, luminescence; shares compounds with Mdm2-MdmX inh; AID 504607; inhibition, % at 8 µM;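 active means mean inhibition at 8 µM reaching about 37%, which flags the compound as non-specific, limit read from the data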;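 further: p53-null SaOS-2 cells with luciferase driven by a doxycycline-inducible promoter; compound on cells about two nights before reading with doxycycline added after day one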
Large screens that a line does not name were inactive (follow-up assays come after a bar, where shown). Sampled rows, rich in hits. Any-hit rate of the full collection: about 4.8%.

Nc1nc(CCl)nc(Nc2ccccc2)n1	none
Cc1cc(C)c2nc(N(CCCN(C)C)C(=O)c3ccc4c(c3)CCCC4)sc2c1	Mdm2-MdmX inh 76.6 (no result: MPTP block, Beta cell apopt) | Mdm2-MdmX conf inactive
Cc1ccccc1NC(=S)NCc1ccc2[nH]c3c(c2c1)CCCC3	Mdm2-MdmX inh 65.4 (no result: Beta cell apopt) | Mdm2-MdmX conf inactive
O=C(NN1CC(C(=O)OCc2ccccc2F)CC1=O)c1ccccc1 (stereo unspecified)	none
Cc1cccc(OCCNC(=O)c2ccc(Oc3ccc(C(F)(F)F)cc3[N+](=O)[O-])cc2)c1	Mdm2-MdmX inh 50.3 (no result: Beta cell apopt) | Mdm2-MdmX conf inactive
Cc1ccc(Nc2nc(N)nc(CCl)n2)c(C)c1	Mdm2-MdmX inh 95.5 | Mdm2-MdmX conf 100.1 | Full FLuc ctr 53.4
Cc1cc(C)nc(NC(N)=NCCc2c[nH]c3ccccc23)n1	Mdm2-MdmX inh 72.3 | Mdm2-MdmX conf 51.9 | Full FLuc ctr 54.4
COc1ccc(NC(=O)Cc2ccc(-c3ccccc3)cc2)cn1	Mdm2-MdmX inh 51.9 | Mdm2-MdmX conf 54.5 | Full FLuc ctr 62.0
Cc1ccc(S(=O)(=O)N(C)S(=O)(=O)c2ccc(C#N)cc2)cc1	none (no result: MPTP block)
COc1ccc(CC(=O)OCC(=O)c2ccc(F)cc2)cc1	none (no result: Calb FLC)
CC1CCN(CC(CS(=O)(=O)c2ccc([N+](=O)[O-])cc2)N2CCC(C)CC2)CC1 (stereo unspecified)	CSC inhib inconclusive, Mdm2-MdmX inh 100 | Mdm2-MdmX conf 100 | Full FLuc ctr 50
NNC(=O)CCCCCCCCCCOCCCCO	none
CCOC(=O)c1[nH]c(C)c(C(=O)N2CCc3ccccc32)c1C	Mdm2-MdmX inh 63.0 | Mdm2-MdmX conf 57.2 | Full FLuc ctr 81.8
O=C(Nc1ccc(F)cc1)c1cnc(-c2ccccc2)nc1-c1ccccc1	none
COc1ccc2nc(C)cc(Sc3nc4ccccc4s3)c2c1	Mdm2-MdmX inh 77.7 | Mdm2-MdmX conf inactive
COc1ccc(NC(=O)c2ccc3c(c2)n(C)c(=O)n3C)cc1	Mdm2-MdmX inh 52.0 (no result: Beta cell apopt) | Mdm2-MdmX conf inactive
Cc1ccc(C(=O)NNC(=O)c2ccc(S(=O)(=O)N3CCCCC3)cc2)cc1	none (no result: Calb FLC)
CC(=O)Nc1ccc(S(=O)(=O)NC2CC2)cc1	none
CCOC(=O)c1ccc(N2CCCCC2)c(NS(=O)(=O)c2ccc(C)cc2)c1	Mdm2-MdmX inh 59 | Mdm2-MdmX conf 46 | Full FLuc ctr 67
NS(=O)(=O)OCC(Cc1ccccc1)N1C(=O)c2ccccc2C1=O (stereo unspecified)	none (no result: Beta cell apopt)
CCc1ccccc1N(CC)C(=O)C1CCN(c2ncnc3c2nc2n3CCCCC2)CC1	Mdm2-MdmX inh 64 | Mdm2-MdmX conf inactive
CC(=O)NCCc1nc2cc(NC(=O)COc3cccc(C)c3)ccc2n1C	none
FC(F)(F)c1ccc(CN2C[C@@H]3C(c4ccc(C(F)(F)F)cc4)C4(c5cccnc5)CC3(C4)[C@H]2c2ccccc2)cc1 (stereo partly specified)	Mdm2-MdmX inh 65, Beta cell apopt 109 | Mdm2-MdmX conf inactive
COc1cc([N+](=O)[O-])cc(/C=N/NC(=O)c2cccnc2)c1O	Mdm2-MdmX inh 55.5 | Mdm2-MdmX conf 52.4 | Full FLuc ctr 51.0
N=c1n(CC(=O)c2ccc(Br)s2)c2ccccc2n1Cc1ccccc1	Mdm2-MdmX inh 97 | Mdm2-MdmX conf 62 | Full FLuc ctr 53
COc1cccc(OCCCn2cc(/C=C3/C(=N)N4C=C(C)SC4=NC3=O)c3ccccc32)c1	none
CC(=O)Nc1ccc(NC(=O)c2cc([N+](=O)[O-])cc([N+](=O)[O-])c2)cc1	none
CCc1nc2ccc(C(=O)NCCCn3ccnc3)cn2c1N(C)Cc1nccs1	none (no result: CSC inhib, Mdm2-MdmX inh, Beta cell apopt, Calb FLC)
O=C1C=CC(c2c[nH]c3ccccc23)CC1 (stereo unspecified)	none (no result: CSC inhib, Mdm2-MdmX inh, Beta cell apopt, Calb FLC)
CN(Cc1ccccc1)S(=O)(=O)c1ccc(NC(=S)NC(=O)C2CCCC2)cc1	Mdm2-MdmX inh 56, Calb FLC inconclusive | Mdm2-MdmX conf 58 | Full FLuc ctr 61
COc1ccccc1OCCNC(=O)c1cccc(S(=O)(=O)NCc2ccccc2)c1	none (no result: Calb FLC)
Brc1ccc(-c2ccc(/C=N/Nc3nc(N4CCOCC4)nc(N4CCOCC4)n3)o2)cc1	Mdm2-MdmX inh 69.3 | Mdm2-MdmX conf inactive
CCOC(=O)C1CCCN(c2ccc(NC(=O)c3snc4c(=O)[nH]c(C)nc34)cc2)C1 (stereo unspecified)	Mdm2-MdmX inh 69.9 | Mdm2-MdmX conf 40.7 | Full FLuc ctr 87.6
Cc1ccc(S(=O)(=O)C(C#N)c2nc3ccccc3nc2N2CC(C)OC(C)C2)cc1C (stereo unspecified)	none
CCOC(=O)CSC1=NC(=O)/C(=C/c2ccc(OC)cc2)S1	Mdm2-MdmX inh 76.3 | Mdm2-MdmX conf 53.4 | Full FLuc ctr inactive
C=C1C(=O)O[C@@H]2[C@H]3O[C@]3(C)CC/C=C(\C)CC[C@@H]12	Mdm2-MdmX inh 68 (no result: Calb FLC) | Mdm2-MdmX conf 54 | Full FLuc ctr 62
N=c1c2c(-c3ccccc3)c(-c3ccccc3)n(Cc3ccco3)c2ncn1Cc1ccco1	Mdm2-MdmX inh 97.6, Calb FLC inconclusive | Mdm2-MdmX conf 46.3 | Full FLuc ctr inactive
CCCN1CCN(CCCNC(=O)c2ccc3c(Cl)c4c(nc3c2)CCCC4)CC1	Mdm2-MdmX inh 70 | Mdm2-MdmX conf inactive | Full FLuc ctr 55
Cc1cccc(NC(=O)COC(=O)CCc2c[nH]c3ccccc23)c1C	none (no result: CSC inhib, Calb FLC)
CC(C)C[C@H]1C(=O)N2CCC[C@H]2[C@]2(O)O[C@](NC(=O)C3C=C4c5cccc6[nH]c(Br)c(c56)C[C@H]4N(C)C3)(C(C)C)C(=O)N12 (stereo partly specified)	Mdm2-MdmX inh 61 (no result: Calb FLC) | Mdm2-MdmX conf inactive
CC(C)NC(=O)c1cc(-c2ccc(Br)cc2)on1	none
CCN(CC)S(=O)(=O)c1ccc(Cl)c(C(=O)OCC(=O)c2c(N)n(C)c(=O)n(C)c2=O)c1	none
O=C(CN1c2ccccc2S(=O)(=O)c2ccccc21)Nc1ccccc1F	none
Cc1ccc2nc(NC(=O)CSc3nc(=O)n(CCN(C)C)c4c3CCCC4)sc2c1	Mdm2-MdmX inh 65 | Mdm2-MdmX conf 49 | Full FLuc ctr 71
COc1cccc(NC(=O)C2(C)CCN2C(=O)C2CCCCC2)c1 (stereo unspecified)	none (no result: CSC inhib, Mdm2-MdmX inh, Beta cell apopt, Calb FLC)
CC1=CC(C)(C)Nc2ccc(OC(=O)CCN3C(=O)c4ccccc4C3=O)cc21	Mdm2-MdmX inh 101 | Mdm2-MdmX conf inactive
Cc1cc(C(=O)CSc2nnc(N)s2)c(C)n1Cc1cccs1	none
O=c1c2cn[nH]c2nc(SCc2cc(=O)n3cc(Br)ccc3n2)n1-c1ccc(Br)cc1	none (no result: CSC inhib)
NC(=O)[C@H]1CC2(CC(c3cccc(NC(=O)COc4ccc(Cl)cc4)c3)=NO2)CN1C(=O)C(c1ccccc1)c1ccccc1 (stereo partly specified)	Mdm2-MdmX inh 60.1 | Mdm2-MdmX conf inactive
O=C1CCC(C(=O)N2CCN(c3ccccc3)CC2)CN1CC1CCCCC1 (stereo unspecified)	none

Screening data (PubChem BioAssay)
